DAX1 inh: DAX1 (NR0B1) inhibitors, primary screen, cell-based, HEK293, Gal4-DAX1, luciferase luminescence; HEK293 Gal4-DAX1 luciferase reporter; inhibition, % at 6.75 µM; 340,000 compounds, 0.99% hits; AID 504766, 2011;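 active means inhibition above the mean over all tested compounds plus 3 SD, cut at about 4.2% in these data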;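 further: inhibition shows as a rise in luminescence from relieved DAX1 repression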
Target sequence (P51843 207-470 limits assumed): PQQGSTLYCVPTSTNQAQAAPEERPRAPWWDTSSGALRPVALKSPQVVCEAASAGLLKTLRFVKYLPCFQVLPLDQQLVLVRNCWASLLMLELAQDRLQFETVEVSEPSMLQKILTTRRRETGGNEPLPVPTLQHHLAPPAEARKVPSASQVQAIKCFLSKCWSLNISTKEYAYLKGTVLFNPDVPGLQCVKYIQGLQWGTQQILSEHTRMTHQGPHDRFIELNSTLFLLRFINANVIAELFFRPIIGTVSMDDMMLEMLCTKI
HSP90 inh: HSP90 inhibitors, primary screen, cell lysate, luminescence | Rabbit reticulocyte lysate, luciferase refolding luminescence, 3 h | Heat shock protein HSP 90 (rabbit reticulocyte lysate; luciferase refolding) | inhibition, % at 5.6 µM | 290,000 compounds, 0.91% hits;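 active means inhibition above the screen-wide mean plus 3 SD, computed separately per campaign, cut at about 16% in these data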;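 further: inhibitors lower the luminescence because luciferase stays unfolded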
HSF1 inh: HSF1 inhibitors in luciferase reporter cells, primary screen, cell-based, NIH3T3, luminescence | NIH3T3-HGL HSE-luciferase, MG132-induced, luminescence 8 h; hits give low values | activity change, negative = inhibition, % at 7.5 µM (by protocol) | 300,000 compounds, 0.77% hits;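 active means more than half of replicate wells show activity change below -50%, luminescence cut by over half; inconclusive means some wells, but at most half, below -50%; inactive means no replicate well below -50%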;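 further: luciferase reports HSF-1 transcriptional activity via heat shock element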
HSF1 activator: HSF-1 activators, primary screen, NIH3T3-HGL cells, MG132 stress, luminescence, single point; activation, % at 9 µM; AID 504408, 2011; 300,000 compounds, 1.7% hits; NIH3T3-HGL HSF-1 luciferase reporter, 8 h; 100% = twice DMSO control signal;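 active means mean replicate activation of at least 50% with a set share of replicates each reaching 50%; inconclusive means only one of those two conditions met; inactive means mean below 50% and too few replicates reaching it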
AHR activator: AHR activators, primary screen, cell-based, luminescence, luciferase reporter, human; AID 2796, 2010; AHR-responsive luciferase reporter cells; Aryl hydrocarbon receptor (Homo sapiens), P35869; 320,000 compounds, 2.5% hits; activation, % at 5 µM; in the data active means activation above about 47%
FXN GAA850 act: FXN promoter activators, primary screen, cell-based, luciferase luminescence, HEK293 lucGAA850. 360,000 compounds, 0.56% hits. HEK293 lucGAA850 FXN promoter luciferase reporter, 24 h; percent of 10 µM SAHA response. activation, % at 6 µM;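 active means activation above the average of all compounds screened plus 3 SD, cutoff fixed separately per campaign, cut at about 7.5% in these data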
HSP90 inh confirm: HSP90 inhibitors, confirmation, cell lysate, luminescence; inhibition, % at 5.9 µM; 2,300 compounds, 64% hits; shares compounds with HSP90 inh; rabbit reticulocyte lysate, luciferase refolding luminescence, 3 h; AID 1846, 2009; in the data active means inhibition above about 18%
FLuc counter: firefly luciferase inhibitors, HSP90 counter-screen, confirmation, artefact control for HSP90 inhibitor project, biochemical, luminescence, triplicate. shares compounds with HSP90 inh. AID 1847, 2009. 2,300 compounds, 48% hits. purified native firefly luciferase. inhibition, % at 5.9 µM;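 active means inhibition above the mean inhibition of all tested sample wells plus 3 SD, cut at about 10% in these data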
Large screens that a line does not name were inactive (follow-up assays come after a bar, where shown). Rows were chosen to be rich in hits. Some 5.9% of all compounds tested hit in one or more screens of this group.

COc1ccccc1C(=O)NNC(=O)c1ccc2ccccc2c1	HSP90 inh 18 | HSP90 inh confirm inactive | FLuc counter inactive
O=C(Nc1ccc(C(=O)N2CCCC2)cc1)c1cccc(C(F)(F)F)c1	HSP90 inh 21 | HSP90 inh confirm inactive | FLuc counter inactive
O=C1CC[C@H](OCc2ccccc2)CCN1[C@H](CSc1ccccc1)Cc1ccccc1	HSP90 inh 27 | HSP90 inh confirm inactive | FLuc counter inactive
CC(C)CNC(=O)c1ccc2c(c1)C(=O)N(Cc1ccco1)C2=O	none
Cc1ccc(C(=O)Nc2cc3ccccc3oc2=O)cc1	HSP90 inh 50, HSF1 inh -72 | HSP90 inh confirm 98 | FLuc counter 92
CN=Cc1sc2ccccc2c1O	HSP90 inh 34 | HSP90 inh confirm inactive | FLuc counter inactive
Cc1cc(/C=N/NC(=O)c2cccc(F)c2)c(C)n1-c1ccccc1	DAX1 inh 4.5, HSP90 inh 25 | HSP90 inh confirm 48 | FLuc counter 47
Nc1cccc(CCc2ccncc2)c1	none
CCOc1ccc(NC(=O)c2ccccn2)cc1	HSP90 inh 83 | HSP90 inh confirm 88 | FLuc counter 80
O=C(O)c1cccc(NC(=S)NC(=O)c2ccc3ccccc3c2)c1	HSP90 inh 64, HSF1 inh -71 | HSP90 inh confirm 71 | FLuc counter 49
CCOC(=O)C1CCCN(C(=O)c2ccccc2OC(F)(F)F)CC1 (stereo not given)	none (no result: DAX1 inh, HSP90 inh, HSF1 inh, HSF1 activator, AHR activator)
N/C(=N\OC(=O)c1ccccc1Cl)c1ccccn1	HSP90 inh 73, AHR activator 52 | HSP90 inh confirm 68 | FLuc counter 89
Clc1ccc2c(N/N=C/c3ccc(Br)cc3)ccnc2c1	none
N#CC(Cc1cccc(CC(C#N)(c2ccccc2)c2ccccc2)c1)(c1ccccc1)c1ccccc1	HSP90 inh 40 | HSP90 inh confirm inactive | FLuc counter inactive
O=C(Nc1ccc(Cl)cc1)Nc1cccc(C(=O)O)c1	HSP90 inh 78 (no result: DAX1 inh) | HSP90 inh confirm 89 | FLuc counter 87
O=C1CSC(=S)N1N=Cc1c[nH]c2ccc(Br)cc12	none (no result: HSP90 inh, HSF1 inh, HSF1 activator, AHR activator)
CN(C)C(=O)c1ccc(N=Nc2c(O)c3ccccc3[nH]c2=O)cc1	none (no result: HSP90 inh, HSF1 inh, HSF1 activator, AHR activator)
COc1ccc(C(=O)Nc2ccc3ccccc3c2)cc1	HSP90 inh 34 | HSP90 inh confirm 63 | FLuc counter 53
Cc1ccc(C)c(Nc2nc(N)c3ccccc3n2)c1	DAX1 inh 4.5, HSP90 inh 17 | HSP90 inh confirm 23 | FLuc counter inactive
COc1ccccc1NC(=O)c1ccc(Br)o1	none
COc1ccc(CCNC(=O)c2cccc(NS(=O)(=O)c3ccccc3F)c2)cc1OC	none
Cn1cccc1C(=O)NCCc1ccccc1	HSP90 inh 19 | HSP90 inh confirm 39 | FLuc counter 26
Cc1[nH]c2ccccc2c1C(=O)CSc1ccc(F)cc1	none (no result: HSF1 inh, HSF1 activator)
COc1ccc(NC(=O)N2CCc3ccccc3C2)cc1	none (no result: AHR activator)
CCOc1ccc(C(=O)Nc2cccc(C(=O)O)c2)cc1Cl	HSP90 inh 88 | HSP90 inh confirm 88 | FLuc counter 72
O=C(Nc1cccc(C(=O)O)c1)Nc1cccc2ccccc12	HSP90 inh 19 | HSP90 inh confirm 32 | FLuc counter 15
O=C(/C=C/c1cccc(C(F)(F)F)c1)OCC(=O)N1CCN(c2ccccc2)CC1	none (no result: HSP90 inh, HSF1 inh, HSF1 activator)
CN(Cc1ccccc1)C(=O)c1cccc(NC(=O)Cc2cccc(NC(=O)C3CCN(C(=O)c4ccccc4)CC3)c2)c1	none (no result: HSP90 inh, HSF1 inh, HSF1 activator, AHR activator)
O=C(OCc1ccc(Br)cc1)c1cccnc1	HSP90 inh 41 | HSP90 inh confirm inactive | FLuc counter inactive
O=CC1=C(N2CCOCC2)/C(=C\c2ccccc2)CC1	none
CCc1nnc(NC(=O)c2ccc(OC)c(S(=O)(=O)N3CCCC3)c2)s1	none (no result: HSP90 inh, HSF1 inh, HSF1 activator)
Cc1cccc(C)c1OCC(=O)N=Nc1c(O)[nH]c2ccc(Br)cc12	none
CCc1ccccc1NC(=O)CNCC(=O)Nc1ccccc1CC	none
Cc1ccccc1CNC(=O)Cn1cnc(S(=O)(=O)N2CCCC2)c1	none
COc1cccc(C(=O)Nc2ccc3ccccc3c2)c1	HSP90 inh 18 | HSP90 inh confirm 46 | FLuc counter 37
CCOc1ccc(NC(=O)CN(C)C(=O)c2cc3c(s2)CCC3)cc1OCC	none (no result: HSP90 inh, HSF1 inh, HSF1 activator, AHR activator)
Cc1ccc(C(=O)O/N=C(\N)c2ccccn2)c(C)c1	HSP90 inh 92, HSF1 inh -89 | HSP90 inh confirm 97 | FLuc counter 94
Cc1ccc(O)c(NC(=O)CCCC(=O)O)c1	none
Brc1ccc(OCc2nnc3n2CCC3)cc1	none
CCOCCCNC(=O)CCC(=O)NNc1nc2ccccc2c2nc(-c3ccccc3)nn12	none
Brc1ccc(C2Nc3cccc4cccc(c34)N2)o1	HSP90 inh 19 | HSP90 inh confirm inactive | FLuc counter inactive
Oc1c(C=Nc2cccnc2)sc2ccccc12	HSP90 inh 23 | HSP90 inh confirm 16 | FLuc counter 18
CSc1ccccc1NC(=O)c1ccc(N2CCCC2=O)cc1	none (no result: HSP90 inh, HSF1 inh, HSF1 activator)
CCOc1cccc(-c2c(C(=O)N/N=C/c3ccc(C)s3)nnn2-c2nonc2N)c1	none
C=CCSc1nnc(-c2ccccc2N=Cc2c(C)[nH]n(-c3ccccc3)c2=O)c(=O)[nH]1	HSP90 inh 22 | HSP90 inh confirm inactive | FLuc counter inactive
O=C1CC(c2ccc3c(c2)OCCO3)Oc2ccc([N+](=O)[O-])cc21 (stereo not given)	DAX1 inh 4.7, HSP90 inh 55 | HSP90 inh confirm 66 | FLuc counter 64
